According to the supplement of paper PMC7366291:
Counter-ions that a name gives are not always drawn. ± gives the standard deviation.

The compounds below were run on Danio rerio Tg(wt1b:EGFP) embryo, pronephros (assay: glomerular separation, fold change vs DMSO control; higher = glomeruli further apart (abnormal)). Details: 25 µM; exposure: 24-48 hpf.
Method in brief: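 Using a Fiji macro, distances and angles were calculated from 16 reference points set by hand on maximum projections of pronephroi imaged dorsally (470 nm, 10 z-slices) in agarose-filled 96-well plates. The dechorionated Tg(wt1b:EGFP) zebrafish embryos had received 25 μM compound in 0.5% DMSO in HEPES-buffered E3 with 0.003% PTU from 24 to 48 hpf at 28.5°C. Values more than 2 SD from a feature's mean were excluded. Each feature appears as a fold change over the mean of DMSO-treated embryos from the same day.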
Compound `CC1(C)O[C@@H]2C[C@H]3[C@@H]4CCC5=CC(=O)C=C[C@]5(C)[C@H]4[C@@H](O)C[C@]3(C)[C@]2(C(=O)CO)O1` [Desonide] has a glomerular separation of 1.63 ± 0.49.
For `NNC(=O)c1ccncc1` [Isoniazid], the glomerular separation was 0.891 ± 0.099.
In the case of `O=c1[nH]c(=O)n(C2CCCO2)cc1F` (stereo not given) [Tegafur], the glomerular separation is reported as 1.02 ± 0.41.
For `CN1CCOC(c2ccccc2)c2ccccc2C1` (stereo not given) [Nefopam hydrochloride], the glomerular separation was 0.828 ± 0.19.
`COc1ccc(/C=C/C(=O)Nc2ccccc2C(=O)O)cc1OC` [Tranilast] was tested, and the glomerular separation was 2.14 ± 1.2.
Compound `NS(=O)(=O)c1cc(C(=O)O)c(NCc2ccco2)cc1Cl` [Furosemide] has a glomerular separation of 0.867 ± 0.13.
Compound `C[N+](C)(C)CCCCCC[N+](C)(C)C` [Hexamethonium dibromide dihydrate] has a glomerular separation of 0.932 ± 0.3.
In the case of `CCn1cc(C(=O)O)c(=O)c2cnc(N3CCNCC3)nc21` [Pipemidic acid], the glomerular separation is reported as 0.919 ± 0.32.
`c1ccc2c(CC3=NCCN3)cccc2c1` [Naphazoline hydrochloride] gave a glomerular separation of 1.17 ± 0.54.
For `CN(C)CCC(c1ccc(Cl)cc1)c1ccccn1` (stereo not given) [Chlorpheniramine maleate], the glomerular separation was 1.56 ± 0.77.
In the case of `COc1ccc(CN2CCN(C(c3ccc(F)cc3)c3ccc(F)cc3)CC2)c(OC)c1OC` [Lomerizine hydrochloride], the glomerular separation is reported as 0.888 ± 0.33.
Work on `CN(C)CCC=C1c2ccccc2COc2ccccc21` [Doxepin hydrochloride] yielded a glomerular separation of 0.925 ± 0.22.
`CCN(CC)CCNc1ccc(CO)c2sc3ccccc3c(=O)c12` [Hycanthone] showed a glomerular separation of 1.12 ± 0.27.
`Nc1ccccc1S(N)(=O)=O` [2-Aminobenzenesulfonamide] was tested, and the glomerular separation was 0.99 ± 0.24.
Compound `C[C@@H](O)[C@H]1C(=O)N2C(C(=O)O)=C(SCCNC=N)C[C@H]12` [Imipenem] has a glomerular separation of 0.805 ± 0.16.
